According to PubChem BioAssay AID1159580 (chemical genetic matrix, 2015):
Among all 5,500 compounds or so, about 2,000 (36%) were called active. About 18% were inconclusive and are not listed. No stated cut-off is given here; in the data, active means normalized growth mostly below about 0.91 (no sharp cut-off); inconclusive means no clear call, values can overlap the other calls; inactive means mostly above about 0.92. The list shows a part of the results.

Assay: chemical genetic growth profiling, strain panel (AID 1159580);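 further: tested at 20 µM; growth read once vehicle control cultures reached saturation at 30 °C; 1 = growth at the plate median or of vehicle wells; lower values mean less growth of the strain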
Settings: growth OD
[1] = S. cerevisiae deletion strains, locus YAL013W, strain DEP1, hits give low values
[2] = S. cerevisiae deletion strains, locus YBR229C, strain ROT2, hits give low values
[3] = S. cerevisiae deletion strains, locus YDL101C, strain DUN1, hits give low values
[4] = S. cerevisiae deletion strains, locus YDL134C, strain PPH21, hits give low values
[5] = S. cerevisiae deletion strains, locus YDR150W, strain NUM1, hits give low values
[6] = S. cerevisiae deletion strains, locus YEL061C, strain CIN8, hits give low values
[7] = S. cerevisiae deletion strains, locus YGR078C, strain PAC10, hits give low values
[8] = S. cerevisiae deletion strains, locus YHR030C, strain SLT2, hits give low values
[9] = S. cerevisiae deletion strains, locus YHR087W, strain rtc3, hits give low values
[10] = S. cerevisiae deletion strains, locus YJR043C, strain POL32, hits give low values
[11] = S. cerevisiae deletion strains, locus YJR075W, strain HOC1, hits give low values
[12] = S. cerevisiae deletion strains, locus YLR039C, strain RIC1, hits give low values
[13] = S. cerevisiae deletion strains, locus YLR058C, strain SHM2 (second series), hits give low values
[14] = S. cerevisiae deletion strains, locus YLR085C, strain ARP6, hits give low values
[15] = S. cerevisiae deletion strains, locus YLR262C, strain YPT6, hits give low values
[16] = S. cerevisiae deletion strains, locus YML094W, strain GIM5, hits give low values
[17] = S. cerevisiae deletion strains, locus YMR219W, strain ESC1, hits give low values
[18] = S. cerevisiae deletion strains, locus YMR263W, strain SAP30, hits give low values
[19] = S. cerevisiae deletion strains, locus YNL153C, strain GIM3, hits give low values
[20] = S. cerevisiae deletion strains, locus YNL298W, strain CLA4 (second series), hits give low values
[21] = S. cerevisiae deletion strains, locus YNL322C, strain KRE1, hits give low values
[22] = S. cerevisiae deletion strains, locus YNR030W, strain Alg12, hits give low values
[23] = S. cerevisiae deletion strains, locus YPL055C, strain LGE1, hits give low values
[24] = S. cerevisiae deletion strains, locus YPL241C, strain CIN2, hits give low values
[25] = S. cerevisiae deletion strains, locus YPR135W, strain CTF4, hits give low values
[26] = S. cerevisiae strains, strain wild type, hits give low values

Measured: normalized growth

CC(C)(C)c1nc(N)sc1Br
inactive: [1] 1 | [2] 0.998 | [3] 1.04 | [4] 0.986 | [5] 0.993 | [6] 1.02 | [7] 1 | [8] 0.98 | [9] 1.01 | S. cerevisiae deletion strains, locus YJL187C, strain SWE1, hits give low values 1 | [10] 1.01 | [11] 1.01 | [12] 0.932 | [13] 1 | [14] 0.985 | [15] 0.951 | [16] 0.965 | [17] 1.01 | [18] 0.993 | [19] 1.02 | [20] 0.981 | [21] 1.01 | [22] 1 | [23] 0.984 | [24] 0.995 | [25] 0.868 | [26] 1

CN1c2ccccc2C(=O)NC1c1cc(Br)cs1 (configuration not stated)
inactive: [1] 1.02 | [2] 0.996 | S. cerevisiae deletion strains, locus YCL061C, strain MRC1, hits give low values 1.02 | [3] 0.996 | [4] 1.01 | [5] 0.996 | [6] 0.997 | [7] 1 | S. cerevisiae deletion strains, locus YGR229C, strain SMI1, hits give low values 0.998 | [8] 0.99 | [9] 1.01 | [10] 1.02 | [11] 0.993 | S. cerevisiae deletion strains, locus YKL190W, strain CNB1, hits give low values 1.01 | [12] 1.07 | [13] 1.01 | [14] 1.06 | [15] 1.06 | [16] 1.01 | [17] 1.01 | [18] 1.01 | [19] 1 | [20] 1.04 | [21] 0.996 | [22] 1.03 | S. cerevisiae deletion strains, locus YOL006C, strain TOP1, hits give low values 1.06 | [23] 1.01 | [24] 0.996 | [25] 0.969 | [26] 1.03
